# Test system: not listed separately
# Test: anti-His antibody binders, primary screen, artefact control for SMM control protein annotation, biochemical, small-molecule microarray, 635 nm fluorescence (AID 1128);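 further: score merges feature fluorescence with signal-to-noise for each printed compound spot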
# Details: anti-His Alexa647 antibody binding, higher = more signal
row,SMILES,composite z-score
1,C=CCC(OC(C)=O)[C@@H]1[C@@H](N(Cc2ccc(-c3cccc(C(F)(F)F)c3)o2)C(=O)c2ccc(-c3ccccc3)cc2)c2cc(OCCCO)ccc2N1C(=O)c1ccc2ccccc2c1 (stereo partly specified),-0.191
2,Cc1ccc(S[C@]2(C(=O)NCCCN(C)C)CC(=O)N(Cc3ccccc3C(F)(F)F)[C@@H]2c2ccc(CO)cc2I)cc1,-0.626
3,CN(C)CCCC[C@@H]1NC(=O)[C@H]2C[C@@H](C(=O)O)[C@@H](c3ccc(O)cc3)N2C1=O,3.85
4,COCCOC(=O)N1C(=O)[C@@]2(c3cc(C#CCCO)ccc31)[C@H](c1ccc(OCCO)cc1)N1[C@H](c3ccccc3)[C@H](c3ccccc3)OC(=O)[C@H]1[C@@H]2C(=O)N1CCCCCCC1,0.939
5,CCN(CC)c1ccc(N2CC=CC34O[C@@H]5C=CCCOC(=O)C5[C@H]3C(=O)N(C(C)CO)[C@@H]4C2=O)cc1 (stereo partly specified),1.72
6,CC(C)=CCCC(C)=CC(O)C1C=CC2C(=O)NC(=O)C2N1Nc1ccc(Cl)cc1Cl (stereo unspecified),0.0944
7,COC(=O)[C@@]1(Cc2ccc(F)cc2)[C@H]2c3cc(C(=O)N(C)C)n(CCc4ccc(O)c(O)c4)c3C[C@H]2CN1C(=O)c1ccccc1,-0.0012
8,N#Cc1ccc(-c2cccc(=O)o2)cc1,0.212
9,COC(=O)[C@@]1(Cc2ccccc2)[C@H]2c3cc(C(=O)N(C)C)n(CCO)c3C[C@H]2CN1C(=O)c1ccccc1,1.86
10,C=CCOC(=O)[C@H]1[C@@H]2C(=O)O[C@@H](c3ccccc3)[C@@H](c3ccccc3)N2[C@@H](c2ccc(OCCOC(=O)[C@@H]3C[C@@H]4C(=O)N[C@@H](CCCC[N+](C)(C)C)C(=O)N4[C@@H]3c3ccc(O)cc3)cc2)[C@]12C(=O)Nc1ccc(I)cc12,1.08

# Test system: Human papillomavirus type 1a E7 protein (residues 1-88)
# Test: HPV1a E7 small-molecule binders, primary screen, biochemical, small-molecule microarray, residues 1-88, 635 nm (AID 1129)
# Details: small-molecule microarray binding, fluorescence 635 nm; higher = more signal
row,SMILES,composite z-score
1,CCOC(=O)C[C@H]1[C@H](OC(=O)Cc2ccc3c(c2)OCO3)[C@@H](NC(=O)Cc2ccc(OC)cc2)c2cc(OCCCO)ccc2N1C(=O)Cc1ccc(OC)cc1,0.173
2,COC(=O)[C@@]1(Cc2ccccc2)[C@H]2c3cc(C(=O)N4CCCC4)n(Cc4ccc(OC)c(OC)c4)c3C[C@H]2CN1C(=O)c1ccccc1,1.27
3,[N-]=[N+]=Nc1ccccc1C[C@]1(C(=O)N2CCOCC2)N=C(c2ccc(OCCCO)cc2)O[C@H]1c1ccccc1N=[N+]=[N-],1.19
4,CC(C)(C)N1CC=CC23O[C@@H]4/C=C\CCCOC(=O)C4[C@H]2C(=O)N(CCCO)[C@@H]3C1=O (stereo partly specified),-0.849
5,COc1ccc(CCNC(=O)[C@@H]2c3ccccc3C(=O)N(Cc3ccccc3OC)[C@H]2c2ccc(CO)cc2)cc1,1.15
6,NC(=O)NCC#Cc1ccc2c(c1)[C@]1(C(=O)N2)[C@H](c2ccc(OCCO)cc2)N2[C@H](c3ccccc3)[C@H](c3ccccc3)OC(=O)[C@H]2[C@@H]1C(=O)O,-1.59
7,COc1ccc(C(=O)Nc2ccc3c(c2)[C@@]2(O[C@H](CCO)[C@@H]([Si](C)(C)c4ccc(OC)cc4)[C@@H]2C)C(=O)N3Cc2ccccc2)cc1,0.989
8,COC(=O)C1=CC(CCCO)=CC(c2cccs2)N(Cc2cc3c(cc2Br)OCO3)C=C1C(=O)OC (stereo unspecified),1.25
9,O=C1O[C@H](c2ccccc2)[C@H](c2ccccc2)N2[C@H]1[C@@H](C(=O)O)[C@]1(C(=O)Nc3ccc(C#CCCO)cc31)[C@H]2c1ccc(OCCO)cc1,1.22
10,CCOC(=O)C[C@H]1[C@H](OC(=O)Cc2ccc3c(c2)OCO3)[C@@H](NC(=O)c2ccc3ccccc3n2)c2cc(OCCCO)ccc2N1C(=O)Cc1ccc(OC)cc1,0.672
11,O=C(NC1CC1)[C@@H]1c2ccccc2C(=O)N(Cc2cc(C(F)(F)F)cc(C(F)(F)F)c2)[C@H]1c1ccc(CO)cc1,0.228
12,C=C(/C(=C/C[C@@H](OC(C)=O)c1cccc(OCCO)c1)c1cnc2ccccc2c1)C(C)C,0.472
13,O=C1C2C=CC(C(O)c3cccs3)N(Nc3ccc([N+](=O)[O-])cc3)C2C(=O)N1c1ccccc1 (stereo unspecified),1.11
14,C[N+](C)(C)CCCC[C@@H]1NC(=O)[C@H]2C[C@@H](C(=O)NCCCCCNC(=O)CS)[C@@H](c3cccc(OCCO)c3)N2C1=O,0.518
15,COCCOC(=O)N1C(=O)[C@@]2(c3cc(C#CCC(C(=O)OC)C(=O)OC)ccc31)[C@H](c1ccc(O)cc1)N1[C@H](c3ccccc3)[C@H](c3ccccc3)OC(=O)[C@H]1[C@@H]2C(=O)Nc1nc2ccccc2s1,1.21
16,COC(=O)[C@@]1(Cc2ccc(OC)cc2)[C@H]2c3cc(C(=O)N4CCCC4)n(Cc4c(CO)[nH]cc(C)c4=O)c3C[C@H]2CN1C(=O)c1ccccc1,1.24

# Source: PubChem BioAssay
